Reference: PubChem BioAssay AID1159580 (chemical genetic matrix, 2015)
Among all 5,500 compounds or so, about 2,000 (36%) were called active. Not shown: some 18% with an inconclusive outcome. Rule as the data show it: active = normalized growth mostly below about 0.91 (no sharp cut-off); inconclusive = no clear call, values can overlap the other calls; inactive = mostly above about 0.92. The list shows a part of the results.

Experiment: chemical genetic growth profiling, strain panel (AID 1159580);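 also: tested at 20 µM; growth read once vehicle control cultures reached saturation at 30 °C; 1 = growth at the plate median or of vehicle wells; lower values mean less growth of the strain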
Conditions: S. cerevisiae deletion strains, growth OD
[1] = locus YDR150W, strain NUM1, active compounds read low
[2] = locus YMR307W, strain GAS1, active compounds read low
[3] = locus YPL055C, strain LGE1, active compounds read low

Measured: normalized growth

C[C@]12C=CC(=O)C=C1CC[C@H]1[C@@H]3C[C@@H](O)[C@](O)(C(=O)CO)[C@@]3(C)C[C@H](O)[C@@]12F
inactive: locus YAL040C, strain CLN3, active compounds read low 1.02 | locus YCL061C, strain MRC1 (second series), active compounds read low 1.01 | [1] 1 | locus YDR363W, strain ESC2, active compounds read low 1.05 | locus YER002W, strain NOP16, active compounds read low 1.01 | locus YGR078C, strain PAC10, active compounds read low 1 | [2] 1.02 | locus YNL128W, strain TEP1, active compounds read low 1.01 | locus YNL153C, strain GIM3, active compounds read low 1 | locus YNL175C, strain NOP13, active compounds read low 1 | locus YNL197C, strain WHI3, active compounds read low 0.987 | locus YNL224C, strain SQS1, active compounds read low 1.01 | locus YOR083W, strain WHI5 (second series), active compounds read low 1.01 | [3] 1.03

CSCCC(NC=O)C(=O)NC(CC(C)C)C(=O)NC(Cc1ccccc1)C(=O)O (centres undefined)
inactive: locus YAL013W, strain DEP1, active compounds read low 1.01 | locus YAL021C, strain ccr4, active compounds read low 1.01 | locus YAL026C, strain drs2, active compounds read low 1 | locus YAL030W, strain snc1, active compounds read low 1 | locus YBL061C, strain skt5, active compounds read low 1 | locus YBR009C, strain hhf1, active compounds read low 1 | locus YBR021W, strain FUR4, active compounds read low 0.998 | locus YBR023C, strain chs3, active compounds read low 1 | locus YBR171W, strain sec66, active compounds read low 0.998 | locus YBR229C, strain ROT2, active compounds read low 1 | locus YBR231C, strain swc5, active compounds read low 0.997 | locus YBR279W, strain paf1, active compounds read low 1.01 | locus YCL011C, strain gbp2, active compounds read low 1 | locus YCL016C, strain dcc1, active compounds read low 1 | locus YCL029C, strain bik1, active compounds read low 0.983 | locus YCL061C, strain MRC1, active compounds read low 1.01 | locus YCL069W, strain vba3, active compounds read low 1.01 | locus YCR088W, strain abp1, active compounds read low 0.999 | locus YDL005C, strain med2, active compounds read low 0.988 | locus YDL035C, strain GPR1, active compounds read low 0.999 | locus YDL040C, strain nat1, active compounds read low 1 | locus YDL074C, strain BRE1, active compounds read low 1.03 | locus YDL101C, strain DUN1, active compounds read low 1.02 | locus YDL134C, strain PPH21, active compounds read low 0.996 | locus YDL185W, strain tfp1, active compounds read low 0.994 | locus YDL192W, strain arf1, active compounds read low 0.994 | locus YDR001C, strain nth1, active compounds read low 1 | locus YDR069C, strain doa4, active compounds read low 1 | locus YDR101C, strain arx1, active compounds read low 1 | locus YDR137W, strain rgp1, active compounds read low 1.01 | [1] 1.01 | locus YDR159W, strain sac3, active compounds read low 1 | locus YDR162C, strain NBP2, active compounds read low 1 | locus YDR195W, strain ref2 0.97 | locus YDR297W, strain sur2, active compounds read low 0.99 | locus YDR318W, strain mcm21, active compounds read low 1.01 | locus YDR334W, strain swr1, active compounds read low 1.01 | locus YDR335W, strain msn5, active compounds read low 1 | locus YDR388W, active compounds read low 1 | locus YDR392W, strain spt3, active compounds read low 1.01 | locus YDR502C, strain sam2, active compounds read low 1 | locus YEL003W, strain gim4, active compounds read low 1 | locus YEL037C, strain rad23, active compounds read low 1.01 | locus YEL061C, strain CIN8 (second series), active compounds read low 1.02 | locus YEL061C, strain CIN8, active compounds read low 1.01 | locus YER015W, strain faa2, active compounds read low 1 | locus YER016W, strain bim1, active compounds read low 1 | locus YER110C, active compounds read low 1.01 | locus YER111C, strain swi4, active compounds read low 1 | locus YER155C, strain BEM2 (second series), active compounds read low 0.995 | locus YER155C, strain BEM2, active compounds read low 1.01 | locus YER167W, strain BCK2, active compounds read low 0.995 | locus YFR010W, strain ubp6, active compounds read low 1 | locus YGL078C, strain dbp3, active compounds read low 0.99 | locus YGL086W, strain mad1, active compounds read low 1 | locus YGL167C, strain pmr1, active compounds read low 1 | locus YGL173C, strain kem1, active compounds read low 1.01 | locus YGL227W, strain vid30, active compounds read low 0.992 | locus YGL240W, strain doc1, active compounds read low 1 | locus YGL248W, strain PDE1, active compounds read low 1.01 | locus YGL253W, strain hxk2, active compounds read low 0.995 | locus YGR135W, strain pre9, active compounds read low 1 | locus YGR252W, strain gcn5, active compounds read low 1.01 | locus YHR013C, strain ard1, active compounds read low 1 | locus YHR027C, strain rpn1, active compounds read low 0.986 | locus YHR030C, strain SLT2, active compounds read low 0.998 | locus YHR079C, strain IRE1 (second series), active compounds read low 1 | locus YHR094C, strain hxt1, active compounds read low 1 | locus YHR129C, strain ARP1, active compounds read low 1.01 | locus YHR142W, strain chs7, active compounds read low 1.01 | locus YHR200W, strain rpn10, active compounds read low 0.98 | locus YIL066C, strain RNR3, active compounds read low 0.996 | locus YIL073C, strain SPO22, active compounds read low 1.01 | locus YIL125W, strain kgd1, active compounds read low 0.998 | locus YIR030C, strain dcg1, active compounds read low 0.99 | locus YJL092W, strain hpr5, active compounds read low 0.993 | locus YJL095W, strain BCK1 (second series), active compounds read low 1 | locus YJL095W, strain BCK1, active compounds read low 1.03 | locus YJL115W, strain asf1, active compounds read low 1.01 | locus YJL129C, strain trk1, active compounds read low 1 | locus YJL134W, strain LCB3, active compounds read low 1 | locus YJL154C, strain vps35, active compounds read low 1 | locus YJL164C, strain tpk1, active compounds read low 1.01 | locus YJL166W, strain qcr8, active compounds read low 1.03 | locus YJL168C, strain set2, active compounds read low 1.01 | locus YJL187C, strain SWE1 (second series), active compounds read low 1.04 | locus YJL187C, strain SWE1, active compounds read low 0.999 | locus YJR043C, strain POL32, active compounds read low 0.992 | locus YJR075W, strain HOC1, active compounds read low 1.02 | locus YKL009W, strain mrt4, active compounds read low 1.01 | locus YKL068W, active compounds read low 0.996 | locus YKL085W, strain MDH1 (second series), active compounds read low 0.995 | locus YKL085W, strain MDH1, active compounds read low 0.995 | locus YKL160W, strain elf1, active compounds read low 1.01 | locus YKL190W, strain CNB1, active compounds read low 1.01 | locus YKR001C, strain vps1, active compounds read low 0.992 | locus YKR026C, strain gcn3, active compounds read low 0.994 | locus YKR091W, strain srl3, active compounds read low 1.01 | locus YLL001W, strain dnm1, active compounds read low 1 | locus YLL026W, active compounds read low 0.996 | locus YLL041C, strain sdh2, active compounds read low 1.01 | locus YLR027C, strain aat2, active compounds read low 0.988 | locus YLR039C, strain RIC1, active compounds read low 1 | locus YLR058C, strain SHM2, active compounds read low 1.02 | locus YLR102C, strain apc9, active compounds read low 1 | locus YLR221C, strain rsa3, active compounds read low 0.998 | locus YLR258W, strain gsy2, active compounds read low 1.02 | locus YLR262C, strain YPT6 (second series), active compounds read low 1.02 | locus YLR262C, strain YPT6, active compounds read low 1.05 | locus YLR268W, strain sec22, active compounds read low 1 | locus YLR320W, strain mms22, active compounds read low 0.998 | locus YLR330W, strain CHS5, active compounds read low 1.01 | locus YLR342W, strain FKS1 (second series), active compounds read low 1.01 | locus YLR342W, strain FKS1, active compounds read low 1 | locus YLR357W, strain rsc2, active compounds read low 0.971 | locus YLR370C, strain arc18, active compounds read low 1 | locus YLR371W, strain rom2, active compounds read low 1.01 | locus YLR384C, strain iki3, active compounds read low 1 | locus YLR418C, strain cdc73, active compounds read low 0.998 | locus YML016C, strain PPZ1, active compounds read low 1 | locus YML032C, strain rad52, active compounds read low 0.998 | locus YML120C, strain ndi1, active compounds read low 1.01 | locus YML124C, strain tub3, active compounds read low 1 | locus YMR058W, strain fet3, active compounds read low 1 | locus YMR078C, strain ctf18, active compounds read low 1 | locus YMR125W, strain sto1, active compounds read low 0.993 | locus YMR129W, active compounds read low 1 | locus YMR205C, strain PFK2, active compounds read low 1 | locus YMR223W, strain ubp8, active compounds read low 1 | locus YMR231W, strain pep5, active compounds read low 0.977 | [2] 1.05 | locus YNL067W, strain RPL9B, active compounds read low 1.03 | locus YNL071W, strain lat1, active compounds read low 1 | locus YNL209W, strain ssb2, active compounds read low 1.01 | locus YNL233W, strain BNI4, active compounds read low 1.02 | locus YNL248C, strain rpa49, active compounds read low 1 | locus YNL250W, strain rad50, active compounds read low 1.01 | locus YNL271C, strain bni1, active compounds read low 0.996 | locus YNL298W, strain CLA4, active compounds read low 1 | locus YNL307C, strain MCK1, active compounds read low 1 | locus YNL322C, strain KRE1 (second series), active compounds read low 0.996 | locus YNR049C, strain mso1, active compounds read low 0.998 | locus YNR052C, strain pop2, active compounds read low 1 | locus YOL006C, strain TOP1, active compounds read low 1.06 | locus YOL012C, strain htz1 0.872 | locus YOL147C, strain pex11, active compounds read low 1 | locus YOR001W, strain rrp6, active compounds read low 1.01 | locus YOR061W, strain CKA2, active compounds read low 0.997 | locus YOR069W, strain VPS5, active compounds read low 1 | locus YOR070C, strain gyp1, active compounds read low 1.02 | locus YOR080W, strain dia2, active compounds read low 0.99 | locus YOR083W, strain WHI5, active compounds read low 1 | locus YOR106W, strain vam3, active compounds read low 1.01 | locus YOR136W, strain idh2, active compounds read low 1.01 | locus YOR144C, strain elg1, active compounds read low 0.987 | locus YOR184W, strain ser1, active compounds read low 0.986 | locus YOR265W, strain rbl2, active compounds read low 1.01 | locus YOR270C, strain vph1, active compounds read low 1.03 | locus YOR290C, strain snf2, active compounds read low 1.01 | locus YOR316C, strain cot1, active compounds read low 1 | locus YPL051W, strain arl3, active compounds read low 0.996 | [3] 1.01 | locus YPL078C, strain atp4, active compounds read low 1 | locus YPL106C, strain sse1, active compounds read low 0.99 | locus YPL240C, strain hsp82, active compounds read low 0.999 | locus YPR119W, strain clb2, active compounds read low 1 | locus YPR141C, strain kar3, active compounds read low 0.985 | locus YPR163C, strain tif3, active compounds read low 1 | locus YPR167C, strain met16, active compounds read low 0.994 | strain wtn01, active compounds read low 0.986
